Consider twelve molecules from PubChem BioAssay.

The structures appear in SMILES notation. Activity calls are given as the source filed them.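 Rule for the calls: active = compounds whose cell count with miR-34 switched on is under 0.7 times the count with it off; inactive = the rest.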

This assay can be described thus: sensitizers of A549 cells to miR-34 induction, primary screen, imaging, A549 dox-inducible miR-34, nuclei and caspase counts (AID 1347080). Note: test concentration not given here. The conditions noted are these: A549 miR-34 inducible, Hoechst nuclei count, 48 h; stronger effect = lower value; cell number ratio, induced over uninduced.
Take `Cc1cc2c(F)c(Oc3ncnn4cc(OCC(C)O)c(C)c34)ccc2[nH]1` (configuration not stated): the fold change is 1.07 (inactive).

Take `COC1C(O)CC(=O)OC(C)CC=CC=CC(OC2CCC(N(C)C)C(C)O2)C(C)CC(CC=O)C1OC1OC(C)C(OC2C[C@](C)(O)C(O)C(C)O2)C(N(C)C)C1O` (some centres not stated): the fold change is 0.934 (inactive).

As for `CC(=O)c1cc([N+](=O)[O-])c(Sc2ccc(F)cc2F)s1`, the fold change was 0.898 (inactive).

On to `C[C@]12C[C@@]3(O)O[C@@H](O1)[C@]1(COC(=O)c4ccccc4)[C@H]3C[C@@]12OC1OC(CO)C(O)C(O)C1O` (some centres not stated), for which the fold change was 0.87 (inactive).

With `O=c1[nH]c(=O)n(C2CC(O)C(CO)O2)cc1C(F)(F)F` (configuration not stated), the fold change is 1.15 (inactive).

As to `CC1(C)O[C@@H]2C[C@H]3[C@@H]4CCC5=CC(=O)C=C[C@]5(C)[C@@H]4C(O)C[C@]3(C)[C@@]2(C(=O)CO)O1` (some centres not stated), the fold change was 0.87 (inactive).

In the case of `O=C(c1ccccc1)c1ccc2nc(NC(=O)c3csc(C4CCN(c5ncnc6ccsc56)CC4)n3)[nH]c2c1`, the fold change is 1.1 (inactive).

Turning to `COc1cc(-c2cc(-c3cccc(O)c3)cnc2N)cc(OC)c1OC`, the fold change was 0.804 (inactive).

Turning to `CC(=CC(=O)Nc1ccccc1C(=O)O)c1ccc2ccccc2c1`, the fold change is 0.983 (inactive).

Regarding `O=C(c1cn(Cc2cncn2Cc2ccc(Br)cc2)cc1-c1cccc2ccccc12)N1CCOCC1`, the fold change is 0.999 (inactive).

On to `C=C[C@]1(C)CC(OC(=O)CSC(C)(C)CNC(=O)C(N)C(C)C)[C@@]2(C)C(C)CC[C@]3(CCC(=O)[C@H]32)C(C)C1O` (some centres not stated), for which the fold change was 0.851 (inactive).

Consider `O=C(O)CC1CC(c2ccccc2)=NO1` (configuration not stated), for which the fold change is 0.969 (inactive).
